From PubChem
DAT uptake mod – changed hDAT dopamine uptake under cocaine IC80, either direction, primary screen, cocaine antagonist project, cell-based, LLC-PK1 hDAT, [14C]-dopamine uptake, MLSMR. B-score at 10 µM. actives 1.3% (n = 110,000). LLC-PK1 hDAT cells, [14C]-dopamine uptake with cocaine IC80; actives deviate in either direction. Sodium-dependent dopamine transporter (Homo sapiens), Q01959;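 active = Z score or B-score, a plate-position-corrected score, falls beyond the plate's 99.7% confidence bounds, in either direction; inactive = both scores lie inside the 99.7% bounds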;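 also: scored against the spread of the other compound wells on the same plate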
Calb biofilm kill – clotrimazole potentiators killing Candida biofilms, primary screen, with clotrimazole, Alamar Blue | C. albicans biofilm + clotrimazole | inhibition, % at 6 µM | actives 0.14% (n = 85,000);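 active = inhibition above 20%; inactive = inhibition below 20%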;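 also: preformed 24 hr biofilms exposed to compound for 48 hr; 0% = biofilm without compound and 100% = blank killed by clotrimazole plus chlorhexidine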
PLAP act – PLAP enzyme activators, biochemical, luminescence, HTS | actives 1.2% (n = 96,000) | activation fold at 20 µM | Alkaline phosphatase, placental type (Homo sapiens), P05187 | purified PLAP enzyme, luminescent substrate read-out; stronger effect = higher value; in the data active = activation fold above about 2
Target sequence (P05187 whole entry, looked up): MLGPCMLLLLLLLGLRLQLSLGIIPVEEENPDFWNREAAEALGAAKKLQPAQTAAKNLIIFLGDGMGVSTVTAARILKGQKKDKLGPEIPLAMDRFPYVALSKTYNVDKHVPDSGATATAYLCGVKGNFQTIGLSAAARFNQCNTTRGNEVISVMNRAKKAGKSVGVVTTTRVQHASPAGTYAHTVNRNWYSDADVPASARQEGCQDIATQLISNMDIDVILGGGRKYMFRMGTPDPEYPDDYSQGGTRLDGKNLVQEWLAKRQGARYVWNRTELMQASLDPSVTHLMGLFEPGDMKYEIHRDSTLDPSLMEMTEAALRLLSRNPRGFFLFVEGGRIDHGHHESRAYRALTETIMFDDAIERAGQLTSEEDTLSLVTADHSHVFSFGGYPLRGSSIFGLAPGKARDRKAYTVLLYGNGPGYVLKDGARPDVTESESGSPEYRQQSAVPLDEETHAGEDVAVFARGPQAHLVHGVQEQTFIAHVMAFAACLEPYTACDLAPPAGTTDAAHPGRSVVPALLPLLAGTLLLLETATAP
D1 allo mod – D1 CRE-luciferase signal change, two-sided – cell-based, HEK293 D1, dopamine EC30, D1 allosteric modulator project, primary screen; D(1A) dopamine receptor (Homo sapiens), P21728; B-score at 10 µM; actives 5.9% (n = 58,000); dopamine EC30 potentiation; actives deviate in either direction;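 active = luminescence count or its row- and column-corrected plate score outside the 99.7% band of the plate's sample wells, on either side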
HePTP inh – inhibitors of human HePTP phosphatase, primary screen, biochemical, absorbance, leukemia target | Tyrosine-protein phosphatase non-receptor type 7 (Homo sapiens), P35236 | recombinant HePTP phosphatase activity, OD absorbance | inhibition, % at 20 µM | actives 0.64% (n = 110,000) | AID 521, 2006; in the data active = inhibition above about 50%;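 also: plate controls were vehicle for no effect and reference inhibitor for full effect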
TNAP act DEA – human TNAP enzyme activators, primary screen, biochemical, luminescent, intermediate phosphate acceptor level. purified TNAP, CDP-star luminescence, 100 mM DEA, 30 min; stronger effect = higher value; scale: 0 levamisole-inhibited, 1 vehicle-only enzyme. 64,000 tested, under 10 active. activation factor at 20 µM. Alkaline phosphatase, tissue-nonspecific isozyme (Homo sapiens), P05186. AID 813, 2007;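 active = activation factor of at least 2 at 20 µM, relative to controls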
An asterisk follows results filed as active; nt = no result shown. This excerpt belongs to a sample that is enriched for hits.

SMILES	DAT uptake mod	Calb biofilm kill	PLAP act	D1 allo mod	HePTP inh	TNAP act DEA
COC(C(=O)Nc1ccc(Br)cc1C(=O)c1ccccc1)c1ccccc1 (stereo unspecified)	nt	nt	nt	nt	5.2	nt
CCOC(=O)c1c(N)n(Cc2ccco2)c2nc3ccccc3nc12	1.95	0.4	1.2	0.6	-7.2	1
COc1ccccc1N1CCN(Cc2cccc(OC)c2O)CC1	-0.0959	nt	1.5	-4.24*	-1.0	0.9
COc1ccc(N2C(=O)NC(=O)/C(=C/c3cc4c(cc3Cl)OCO4)C2=O)cc1	nt	nt	nt	nt	-14.0	nt
CCN1C(=O)/C(=C/c2cccn2C)C(=O)NC1=S	nt	nt	nt	nt	100.0*	nt
Cc1ccc2c(c1)C1CN(C)CCC1N2C(=O)Nc1cccc(Cl)c1 (stereo unspecified)	3.42*	4.2	1.5	nt	nt	nt
COC(=O)C1C2C(=O)N(c3ccc([N+](=O)[O-])cc3)C(=O)C12c1ccc(C)cc1 (stereo unspecified)	nt	nt	nt	nt	-0.6	nt
COc1ccccc1/C=N/N=C(/N)N[N+](=O)[O-]	0.0305	44.4*	0.9	nt	nt	nt
CC(C)OCCCNC(=O)c1c(N)n(CC2CCCO2)c2nc3ccccc3nc12 (stereo unspecified)	-0.159	6.6	1.7	-0.751	-14.3	1
CCC(=NCCCn1ccnc1)c1c(O)n(Cc2ccccc2)c(=O)[nH]c1=O	0.483	-0.7	2.1*	nt	nt	nt
CC12CCC3C(CC=C4CC(O)CCC43C)C1C/C(=C\c1ccc([N+](=O)[O-])cc1)C2=O (stereo unspecified)	nt	nt	nt	nt	5.9	nt
Cc1ccc(-n2c(/C=C3/C(=O)Nc4ccccc43)nc3ccccc3c2=O)cc1	nt	nt	nt	nt	0.2	nt
COc1ccc(CN2C(=O)NC(=O)/C(=C\c3ccoc3)C2=O)cc1	nt	nt	nt	nt	7.9	nt
CN1CC=C(c2c[nH]c3ccccc23)CC1	-1.29	11.3	nt	-3.68*	-13.8	1
CC(Cc1ccccc1)NC(=O)NC(=O)Cc1ccccc1 (stereo unspecified)	nt	nt	nt	nt	-16.2	nt
O=C(CCCN1CCC2(CC1)C(=O)NCN2c1ccccc1)c1ccc(F)cc1	0.548	7.4	nt	-6.51*	2.7	0.8
C=CCN1C(=O)NC(=O)C(=Cc2cccn2C)C1=O	nt	nt	nt	nt	6.0	nt
CCCCCCCOC(=O)CC(CN)c1ccccc1 (stereo unspecified)	nt	nt	nt	nt	9.0	nt
CCC(C)N1CCN(Cc2cccc(OC)c2OC)CC1 (stereo unspecified)	nt	nt	nt	nt	3.5	nt
Nc1c(C(=O)OC2CCCCC2)c2nc3ccccc3nc2n1CC1CCCO1 (stereo unspecified)	3.39*	8.1	1.2	-1.52	5.8	1
O=C1NC(=O)N(c2ccccc2)C(=O)/C1=C/c1ccoc1	nt	nt	nt	nt	6.8	nt
CCc1ccc(N2C(=O)NC(=O)/C(=C/C=C/c3ccco3)C2=O)cc1	nt	nt	nt	nt	32.7	nt
CCN1C(=O)/C(=C/c2ccoc2)C(=O)NC1=S	nt	nt	nt	nt	102.0*	nt
Cc1cc(OCc2ccccc2)c2c3c(c(=O)oc2c1)CCCC3	nt	nt	nt	nt	8.5	nt
COc1ccc(O)c(CN2CCN(Cc3ccccc3Cl)CC2)c1	nt	nt	nt	nt	-5.5	nt
SMILES	DAT uptake mod	Calb biofilm kill	PLAP act	D1 allo mod	HePTP inh	TNAP act DEA
CCCCCn1c(N)c(C(=O)NCCN2CCOCC2)c2nc3ccccc3nc21	0.96	nt	1.8	nt	10.4	1.1
CN1C(=O)NC(=O)/C(=C/c2cn(Cc3ccccc3Cl)c3ccccc23)C1=O	nt	nt	nt	nt	-18.4	nt
C[C@@H]1O[C@@H](O[C@H]2C[C@@H](O)[C@]3(CO)[C@H]4[C@H](O)C[C@]5(C)[C@@H](C6COC(=O)C6)CC[C@]5(O)[C@@H]4CC[C@]3(O)C2)[C@H](O)[C@H](O)[C@H]1O (stereo partly specified)	-6.38*	nt	nt	nt	nt	nt
CCc1ccc(CNCCc2ccc(OC)c(OC)c2)cc1	nt	nt	nt	nt	-13.1	nt
Cc1nc2cc(C(F)(F)F)ccc2n1C1CCN(Cc2nnnn2CCc2ccccc2)CC1	3.51*	-1.0	nt	nt	nt	nt
COCCCn1c(N)c(C(=O)NCCC(C)C)c2nc3ccccc3nc21	2.99*	10.2	1.3	0.966	0.1	1
CCOP(=O)(OCC)C(NC(=O)c1ccccc1Cl)=C(Cl)Cl	-0.145	nt	0.9	nt	nt	nt
CCC(C)N1CCN(Cc2cc(OC)c(OC)c(OC)c2)CC1 (stereo unspecified)	nt	nt	nt	nt	3.9	nt
CCN1C(=O)/C(=C/c2ccc(OC)c3ccccc23)C(=O)NC1=S	nt	nt	nt	nt	-8.1	nt
CCOP(=O)(C(NC(=O)c1ccccc1Cl)=C(Cl)Cl)c1ccccc1 (stereo unspecified)	0.702	68.8*	1.3	nt	nt	nt
COC1CC(OC2CCC3(C)C(CCC4C3CCC3(C)C(C5=CC(=O)OC5)C(OC(C)=O)CC43O)C2)OC(C)C1OC1OC(COC2OC(CO)C(O)C(O)C2O)C(O)C(O)C1O (stereo unspecified)	-8.92*	nt	nt	nt	nt	nt
CCCC1(CCC)C(=O)NC(=NCc2ccccc2)NC1=O	-7.43*	6.3	1.1	-0.316	1.6	0.9
Cc1nc2cc(F)ccc2n1C1CCN(Cc2nnnn2CCc2ccccc2)CC1	1.05	4.7	1.6	1.16	8.7	0.9
Cc1ccccc1-n1c(=S)[nH]c2ccccc2c1=O	nt	nt	nt	nt	-1.7	nt
O=C1NC(=S)N(c2ccccc2F)C(=O)C1=Cc1ccco1	nt	nt	nt	nt	102.9*	nt
C=CCN1C(=O)/C(=C\c2cccn2-c2ccc([N+](=O)[O-])cc2)C(=O)NC1=S	nt	nt	nt	nt	102.0*	nt
OC(c1ccccc1)(c1ccccc1)C1CCNCC1	-6.14*	2.2	0.7	nt	nt	nt
COc1cccc(CN2CCN(C(=O)COc3ccc4ccccc4c3)CC2)c1	2.39*	6.5	1.6	nt	3.1	1
N[C@@H](Cc1c[nH]c2ccccc12)c1nnc(SCc2ccc(Cl)cc2)o1	-8.48*	3.7	1.8	-1.04	8.4	0.9
COc1ccc2[nH]cc(C3=CCNCC3)c2c1	-0.219	nt	nt	nt	nt	nt
Cc1ccc2c(c1)C1CN(C)CCC1N2C(=O)c1ccco1 (stereo unspecified)	0.293	5.8	1.2	-0.00486	15.2	1
C=CCN1C(=O)/C(=C\C=C\c2ccco2)C(=O)NC1=S	nt	nt	nt	nt	102.3*	nt
CN1CCN(/N=C/c2cccnc2)CC1	nt	nt	nt	nt	4.7	nt
COCC(C)OC(=O)c1c(N)n(Cc2ccco2)c2nc3ccccc3nc12 (stereo unspecified)	1.5	0.5	nt	12.2*	10.4	0.8
CCCCOCCCn1c(N)c(C(=O)OCCOC)c2nc3ccccc3nc21	1.18*	3.9	1.4	-1.03	7.6	1
CCCNC(=O)c1c(N)n(CC2CCCO2)c2nc3ccccc3nc12 (stereo unspecified)	-8.94*	0.8	1.7	-0.193	-2.0	1.1
O=C1NC(=S)N(c2ccccc2)C(=O)/C1=C/c1ccco1	nt	nt	nt	nt	102.3*	nt
